Screens (PubChem BioAssay)
Rows were chosen to be rich in hits. Some 2.9% of all compounds tested hit in one or more screens of this group.
proKLK7 act = proKLK7 (human) activation, primary screen. purified proKLK7, EDANS-DABCYL substrate fluorescence; 100% is mature enzyme control, 0% vehicle. activation, % at 7 µM. actives 0.9% (n = 370,000);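 active = activation above the mean of all tested compounds plus 3 SD, computed per campaign excluding outliers beyond control limits, cut at about 13% in these data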
SMARCA2 act = activators of SMARCA2 function; MG213 cells, MMTV-luciferase reporter, dexamethasone, overnight; activation, % at 9.1 µM; actives 1% (n = 370,000); in the data active = activation above about 7.8%;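 also: 0% = vehicle wells and 100% = reference activator wells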
FAS TE block = FAS thioesterase (human) inhibition; inhibition, % at 15 µM; P49327; actives 0.67% (n = 360,000); recombinant FAS-TE, OMFH fluorogenic substrate, fluorescence endpoint;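 active = compounds whose normalised, plate-corrected inhibition of enzyme fluorescence in the single-dose primary screen is 50% or more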;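 also: 0% = DMSO with enzyme and 100% = substrate without enzyme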
FXN GAA850 act = activators of GAA850 frataxin (FXN) promoter | actives 0.56% (n = 360,000) | HEK293 lucGAA850 FXN promoter luciferase reporter, 24 h; percent of 10 µM SAHA response | activation, % at 6 µM | AID 540364;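 active = activation above the average of all compounds screened plus 3 SD, cutoff fixed separately per campaign, cut at about 7.5% in these data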;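 also: 0% = DMSO wells and 100% = 10 µM SAHA wells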
SMARCA2 act conf = SMARCA2 activation, confirmation screen; shares compounds with SMARCA2 act; MG213 cells, MMTV-luciferase with dexamethasone, luminescence, overnight; MG213 cells expressing E1A, Rb sequestered; DMSO wells 0%, reference activator 100%; activation, % at 9.1 µM; actives 30% (n = 3,500);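 active = activation above its plate's cutoff, the mean activation of tested wells plus 3 SD, cut at about 7.9% in these data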
VP16 Luc act = GAL4-VP16 reporter activation counter-screen | shares compounds with SMARCA2 act | activation, % at 9.1 µM | actives 41% (n = 3,500) | HEK293 GAL4-VP16 pG5luc reporter, luciferase luminescence; scaled: DMSO wells 0%, SAHA wells 100% | AID 686939;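 active = activation above the solvent-only control well mean plus 3 SD, averaged across control plates, cut at about 5.2% in these data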
The depositor's hits bear a star.

O=C(CSc1ncn[nH]1)c1ccc2c(c1)OCO2 was read as proKLK7 act 0.0, SMARCA2 act 8.6*, FAS TE block -9.8, FXN GAA850 act -0.1, SMARCA2 act conf 1.4 and VP16 Luc act 1.3.
For Cc1ccc2nc(-c3ccc(NC(=O)CNC4CC4)cc3)sc2c1 the results were proKLK7 act -25.9, SMARCA2 act 10.9*, FAS TE block 3.9, FXN GAA850 act 3.5, SMARCA2 act conf 8.5* and VP16 Luc act 10.3*.
`O=c1cc2[nH]c3ccccc3c(=O)n2nc1-c1ccccc1` gave proKLK7 act -15.2, SMARCA2 act 8.7*, FAS TE block -3.3, FXN GAA850 act 0.8, SMARCA2 act conf 9.5* and VP16 Luc act 6.2*.
Screening COc1ccc(-c2noc(CNS(=O)(=O)c3ccc(NC(C)=O)cc3)n2)cc1OC returned proKLK7 act 0.5, SMARCA2 act -1.0, FAS TE block -7.0 and FXN GAA850 act 0.8.
O=C(CC1NC2CCCCC2NC1=O)Nc1ccc2c(c1)OCO2 (centres undefined) was read as proKLK7 act -0.2, SMARCA2 act 11.3*, FAS TE block -5.2, FXN GAA850 act 0.1, SMARCA2 act conf -0.6 and VP16 Luc act 0.5.
Cc1cc(C)nc(-n2ncc3c2CC(c2ccc(F)cc2)CC3=O)n1 (centres undefined) was read as proKLK7 act 0.9, SMARCA2 act -4.2, FAS TE block -2.8 and FXN GAA850 act 1.5.
O=c1c2cc(N3CCOCC3)ccc2[nH]c(=S)n1Cc1ccc(Cl)cc1 was read as proKLK7 act -3.7, SMARCA2 act -0.1, FAS TE block 21.5 and FXN GAA850 act 4.3.
Screening CC(=O)Nc1cc(-c2ccc(F)cc2)[nH]n1 returned proKLK7 act -0.1, SMARCA2 act 11.1*, FAS TE block -6.6, FXN GAA850 act 2.4, SMARCA2 act conf 0.0 and VP16 Luc act 1.2.
COc1cc(/C=C(\C#N)c2nc3ccccc3[nH]2)cc(OC)c1O was read as proKLK7 act 1.4, SMARCA2 act 8.2*, FAS TE block -39.1, FXN GAA850 act 0.5, SMARCA2 act conf 5.4 and VP16 Luc act 5.7*.
Screening CCCCC[C@@H]1[C@@H]2C(=C(OCC)C[C@@H]3C(=O)N(c4ccccc4)C(=O)[C@H]23)[C@H](c2ccccc2)N1S(=O)(=O)c1ccc(C)cc1 returned proKLK7 act -0.5, SMARCA2 act -1.9 and FAS TE block 26.6.
Screening C[C@H]1COc2cc(N3CCC[C@H]3CO)ccc2S(=O)(=O)N1 returned proKLK7 act 0.4, SMARCA2 act 10.1*, FAS TE block -14.0, SMARCA2 act conf -2.7 and VP16 Luc act -0.2.
O=C(N/N=C/c1ccncc1)c1cccs1 was read as FAS TE block -4.7 and FXN GAA850 act 4.6.
For CN(CC(=O)Nc1cccc(F)c1)C(=O)/C=C/c1ccc(Br)s1 the results were proKLK7 act -0.2, SMARCA2 act -1.7, FAS TE block 12.1 and FXN GAA850 act -2.1.
CCOC(=O)c1cc2sccc2n1CC(=O)C(C)(C)C was read as proKLK7 act 0.2, SMARCA2 act 10.0*, FAS TE block 1.0, FXN GAA850 act 0.3, SMARCA2 act conf -3.6 and VP16 Luc act 1.2.
O=C(NCC1OCCc2ccccc21)c1ccc(NC(=O)c2ccc(Cl)cc2Cl)cc1 (centres undefined) was read as proKLK7 act 0.0, SMARCA2 act 9.4*, FAS TE block -8.9, FXN GAA850 act -0.3, SMARCA2 act conf -4.0 and VP16 Luc act 0.6.
Screening CCOC(=O)c1nn(-c2ccc3c(c2)OCCO3)cc1O returned proKLK7 act 9.1, SMARCA2 act 11.1*, FAS TE block -6.5, FXN GAA850 act 2.9, SMARCA2 act conf 8.3* and VP16 Luc act 12.3*.
`O=C(CSc1ccccc1)Nc1ccc(-c2nc3ccccc3[nH]2)cc1` gave proKLK7 act 6.4, SMARCA2 act 2.3, FAS TE block -4.9 and FXN GAA850 act 1.6.
Screening CC1CCCCC1NC(=O)C(Cc1ccccc1)NS(=O)(=O)c1cccs1 (centres undefined) returned proKLK7 act -0.1, SMARCA2 act 8.7*, FAS TE block -3.8, FXN GAA850 act 5.3, SMARCA2 act conf 3.1 and VP16 Luc act -0.2.
N#Cc1ccccc1OCC(=O)Nc1ccc(S(=O)(=O)N2CCOCC2)cc1 was read as proKLK7 act -0.2, SMARCA2 act 9.6*, FAS TE block 5.4, FXN GAA850 act 1.6, SMARCA2 act conf 2.0 and VP16 Luc act 0.6.
